Screening results from PubChem BioAssay.
Shown are actives, neighbours in structure and some others; about 2.8% of the full set was active somewhere.
RGS4 inhibitor: human RGS4 inhibition | P49798 | Transcreener GDP fluorescence polarization, RGS4-accelerated GTP hydrolysis | Potency, µM (top dose mostly 114 µM), for the others: at the highest dose activity change, negative = inhibition, usual class: inhibitors | 390,000 tested, 0.039% active; active means well fitted inhibition curve with a large enough effect; inconclusive means small, poorly fitted or top-dose-only effect; inactive means no such curve, though single readings can be large or run the other way; further: potency means the concentration at half of the fitted maximal effect; on the % scale 0 is the no-effect control and ±100 the full control effect; nearly all actives have a fitted effect of over 75% in size
Target sequence (P49798 whole entry, looked up): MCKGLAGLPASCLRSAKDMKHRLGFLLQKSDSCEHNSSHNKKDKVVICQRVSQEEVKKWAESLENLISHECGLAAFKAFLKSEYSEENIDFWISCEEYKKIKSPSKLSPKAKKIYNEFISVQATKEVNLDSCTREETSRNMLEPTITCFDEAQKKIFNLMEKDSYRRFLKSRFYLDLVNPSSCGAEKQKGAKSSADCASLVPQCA
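MLSMR compounds (23 nl, pin-transferred) preincubated 10 min at room temperature with a 500nM (2x) first reagent, then RGS4 at 900nM (2x) plus Transcreener GDP mix added; fluorescence polarization (620/688 nm) read before and after 90 min at 30 °C.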
LDHA block: inhibitors of human lactate dehydrogenase A; P00338; purified LDHA, NADH/diaphorase-resazurin fluorescence; hits give low values; activity change, % (values are at about 110 or 230 µM); 480,000 tested, 0.15% active; AID 1347041; in the data active means activity change below about -30%; inconclusive means mostly about -25% to -30%;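 further: plate controls were DMSO wells for no effect and wells without enzyme for full effect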
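LDH5 2 nM; NADH 0.06 mM, pyruvate 0.2 mM; 200 mM Tris pH 7.4, EDTA, Tween-20; 5 min RT. Detection: diaphorase 0.133 mg/mL + resazurin 37 µM, fluorescence ex540/em590 at 0 and 20 min; normalized to enzyme-free and DMSO wells.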
D3 antag: blocks the human D3 dopamine receptor; AID 652054; 360,000 tested, 2.5% active; max response, negative = inhibition, %; D3R cells, DiscoveRx beta-arrestin luminescence, antagonist mode; hits give low values; in the data active means max response below about -50%; inconclusive means no clear call, values can overlap the other calls; further: on the % scale 0 is the no-effect control and ±100 the full control effect
Target sequence (P35462 whole entry, looked up): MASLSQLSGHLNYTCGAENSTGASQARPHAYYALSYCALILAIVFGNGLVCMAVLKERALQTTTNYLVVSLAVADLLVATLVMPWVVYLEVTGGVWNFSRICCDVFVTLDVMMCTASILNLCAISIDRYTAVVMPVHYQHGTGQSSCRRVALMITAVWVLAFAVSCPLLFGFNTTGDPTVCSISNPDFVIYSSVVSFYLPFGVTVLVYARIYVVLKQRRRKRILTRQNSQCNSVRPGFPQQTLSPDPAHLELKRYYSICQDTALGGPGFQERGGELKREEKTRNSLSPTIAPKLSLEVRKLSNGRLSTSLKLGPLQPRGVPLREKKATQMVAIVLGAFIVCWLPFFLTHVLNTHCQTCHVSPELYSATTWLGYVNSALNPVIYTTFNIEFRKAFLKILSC
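Cells plated overnight at 1500 cells/well, then exposed to library compounds with dopamine controls for 90 minutes at 37 degrees C. DiscoveRx reagent added for 30–60 minutes at room temperature; luminescence read, quantitative HTS format.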
Akt phos inh: blocks phosphorylation of Akt. Neuro2A IGF-stimulated pAkt S473 HTRF, 20 min; hits give low values. activity change, % for hits at 50 µM. 360,000 tested, 0.32% active. AID 651550; in the data active means activity change below about -80%; inconclusive means mostly about -51% to -80%; further: on the % scale 0 is the no-effect control and ±100 the full control effect
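Neuro2A cells in DMEM with 0.5% FBS, overnight at 37 deg C, given compound at single 50 µM final, then IGF (6 nM final) for 20 min at 37 deg C. Lysed; phospho-Akt Ser473 by HTRF after 24 h, 665/615 ratio.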
PI4K2A block: blocks human PI4K2A kinase activity. Q9BTU6. purified PI4K2A, ADP-Glo luminescence, 1 h; hits give low values. activity change, negative = inhibition, % at 76.9 µM. 420,000 tested, 0.13% active. AID 1346378; in the data active means activity change below about -50%; inconclusive means mostly about -30% to -49%;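 further: -100% = wells without enzyme as full effect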
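In this quantitative HTS, ADP production by PI4K2A was quantified luminescently after 1 h at ambient temperature; 100 microM adenosine served as plate-quality control.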
D3 ag: D3 dopamine receptor (human) agonism | P35462 | D3R DiscoveRx beta-arrestin cells, luminescence, 90 min | max activation, % | 410,000 tested, 0.58% active; in the data active means max activation above about 30%; further: 0% is about no effect
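Cells at 1500/well, incubated overnight, then treated with pinned compounds (dopamine as control) for 90 min at 37 degrees C. DiscoveRx reagent added for 30 - 60 minutes at room temperature; luminescence read.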
Active calls of the source: *; i = inactive; ? = inconclusive; / = no result given; ! = repeats disagree; [ ] = remark or other dose.

SMILES | RGS4 inhibitor | LDHA block | D3 antag | Akt phos inh | PI4K2A block | D3 ag
O=C(NCc1ccccc1CN1CCCC1)c1ccc(S(=O)(=O)Nc2ccccc2F)cc1 | / | 0 | -6 | i | 1 | 0
O=C(c1c(F)cccc1F)N1CCC(O)(c2ccc(F)cc2)CC1 | 3% | -7 | 15 | i | 2 | 13
O=[N+]([O-])c1cc(Cl)cc(/C=N/Nc2nc3ccccc3s2)c1O | ? | 1 | -60* | i | 0 | -18
O=C(NCCCN1CCN(CCCNC(=O)c2cccc(Cl)c2)CC1)c1cccc(Cl)c1 | 4% | -5 | 9 | i | 8 | -7
COc1ccccc1NC(=O)c1ccc(NC(=O)COC(=O)c2cc(C)nc3ccccc23)cc1 | / | 1 | / | / | / | /
C=CCn1c2ccccc2c2nnc(SCCCn3c(=O)[nH]c4ccccc43)nc21 | -47% | -2 | 80 | i | -4 | 32*
COc1ccc(-c2nnc(-c3ccccc3)o2)cc1OC | 8% | -3 | -8 | i | -1 | -1
O=C(O)CN1C(=O)/C(=C\c2cc(Br)ccc2OCc2ccc(Cl)cc2)SC1=S | ? | -40* | 4 | i | -2 | 1
CCN1CCN(c2ncc(C(=O)Nc3cc(Cl)ccc3OC)c3ccccc23)CC1 | 8% | -2 | 7 | i | 3 | -9
Cc1cc(C(=O)CCl)c(C)n1CCc1ccc(F)cc1 | -30% | 1 | -17 | i | -2 | 0
O=C(NCCCN1CCc2ccccc2C1)C1CCN(c2nnc(-n3cccc3)s2)CC1 | -23% | -8 | -82* | i | 0 | -9
CC1CCN(S(=O)(=O)c2ccc3c(c2)CCN3C(=O)Nc2ccc(F)cc2)CC1 | / | 0 | / | / | / | /
COC(=O)c1oc2ccc(Br)cc2c1NC(=O)CN1CCN(C)CC1 | 12% | -10 | -17 | -115%* | 3 | 1
C=C1CC(COc2ccc3c(C)c(Cl)c(=O)oc3c2)(c2ccccc2)OC1=O (configuration not stated) | ? | -9 | -99* | i | 12 | -24
O=C(COc1ccc(Cl)cc1Cl)NC(=O)N1CCOCC1 | 0% | -11 | -58* | i | 0 | -5
Cc1nc(NC2CCCC2)c2nnn(Cc3ccccc3)c2n1 | / | / | / | / | -5 | /
COc1ccc(C(=O)/C=C/c2ccc(O)cc2)c2c1CC(O)C(C)(C)O2 (configuration not stated) | -10% | 5 | -16 | i | -8 | -25
CC1CC(C)CN(CCOc2cccc(Cl)c2Cl)C1 (configuration not stated) | 10% | -12 | -71* | i | 1 | 16
COc1cc(C(=O)NCc2ccc(OCCN(C)C)cc2)cc(OC)c1OC | 10% | -7 | -95* | i | 2 | -86
Cc1ccc(/C=C2/SC(=S)N(c3ccc(S(=O)(=O)Nc4nccs4)cc3)C2=O)cc1 | -33% | -6 | ? | i | -2 | 3
CN(CC(=O)Nc1c(F)cccc1F)Cc1ccccc1 | / | -4 | / | / | / | /
Cc1ccc(-n2ccc(=O)c(C(=O)Nc3ccc(S(=O)(=O)Nc4onc(C)c4C)cc3)n2)cc1 | 1% | -62* | -21 | i | -3 | -7
CCC(c1nnnn1CCOC)N(Cc1cc2cc(C)c(C)cc2[nH]c1=O)CC1CCCO1 (configuration not stated) | 24% | -2 | 10 | -117%* | 16 | -5
O=c1nc(/C=C/c2cc([N+](=O)[O-])ccc2Cl)cc(C(F)(F)F)[nH]1 | ? | -5 | -69* | i | -12 | -12
Cc1c(CCC(=O)N2CCCCC2)c(=O)oc2c(C)c(O)ccc12 | / | -24 | / | / | / | /
SMILES | RGS4 inhibitor | LDHA block | D3 antag | Akt phos inh | PI4K2A block | D3 ag
CCC(C)c1ccc2oc(-c3ccc(N)cc3)nc2c1 (configuration not stated) | / | 0 | / | / | / | /
Cc1ccccc1OCCCN1CCCC1 | 0% | -10 | -60* | i | 7 | -44
CCCc1nnc(SCC(=O)N(CC)CC)n1CC1CCCO1 (configuration not stated) | 1% | -3 | 28 | i | -2 | 8
Cc1cccc(N(C)C(=O)Cn2cc(C#N)c3ccccc32)c1 | / | 4 | / | / | / | /
CCN(CC)CCN(Cc1cc2cc(C)c(C)cc2[nH]c1=O)C(=S)NCc1ccco1 | -24% | -3 | -72* | i | -3 | -27
CCN(CC)S(=O)(=O)c1ccc2c(c1)C(=NO)c1cc(S(=O)(=O)N(CC)CC)ccc1-2 | -15% | -1 | -80* | i | -4 | -11
CC(=O)Nc1c(I)cc(I)c(C(=O)O)c1I | / | / | / | / | 1 | 66*
CC1CC(C)CN(CCOc2ccc(Cl)cc2Cl)C1 (configuration not stated) | -31% | -7 | -97* | i | 6 | -2
Cc1c(C(=O)NCc2ccc(C(F)(F)F)cc2)sc(=O)n1Cc1cccc(F)c1 | / | 0 | -25 | i | 2 | -1
COCCOC(=O)C1=C(C)NC2=C(C(=O)CC(C)(C)C2)C1c1cccnc1 (configuration not stated) | -18% | 1 | -29 | -108%* | 3 | -2
Cc1ccccc1COn1nnc2ccc(S(=O)(=O)N3CCOCC3)cc21 | 18% | -7 | -51* | i | 3 | 0
Cc1ccc2oc(-c3ccc4ccccc4c3)c(C)c(=O)c2c1 | / | 5 | / | / | / | /
Brc1ccccc1OCCNCc1ccccc1 | -14% | -12 | -71* | i | 3 | 4
COc1cc2[nH]c(=O)c(C(=O)NCCCN3CCCCC3)c(O)c2cc1OC | -11% | 7 | -57* | i | -1 | -5
COc1ccc(Cl)cc1N1C(=O)C2CCCN2C1c1sccc1C (configuration not stated) | -18%[56.9 µM] | -8 | -63* | i | 4 | -2
CC1CCCCN1C(=O)CSc1nc(-c2cccs2)nc2ccccc12 (configuration not stated) | / | 6 | / | / | / | /
COC(=O)c1ccc(C2CC(=O)Nc3c2cc(Br)c2ccccc32)cc1 (configuration not stated) | / | -35* | / | / | / | /
O=C(Nc1ccc(Cl)cc1)c1ccc(-n2cccn2)c([N+](=O)[O-])c1 | 6% | -5 | ? | i | -4 | -9
CCOC(=O)C1=C(Cn2cnc3ccccc32)NC(=O)NC1c1ccc(OC)cc1 (configuration not stated) | 22% | -5 | 0 | i | 0 | -9
CC(C)CN(CCNC(=O)COCc1cc(-c2cccs2)on1)CC(C)C | / | -1 | / | / | / | /
O=C(Nc1ccc2nc3n(c(=O)c2c1)CCCCC3)c1c(F)ccc([N+](=O)[O-])c1F | ? | -5 | -59* | i | 10 | -6
Clc1cc2[nH]c3c(c2cc1Cl)CCCC3 | / | -1 | / | / | / | /
COC(=O)c1scc(-c2ccc(C)cc2)c1S(=O)(=O)Nc1cccc(C)c1 | / | 1 | / | / | / | /
COc1ccc(OCc2cn(CC(=O)c3ccc(O)cc3)nn2)cc1 | -21% | 7 | -20 | i | -26 | -5
Clc1ccccc1N1CCN(Cc2ccco2)CC1 | 19% | 2 | -56* | i | -1 | -5
COc1ccc(C(=O)c2sc3nc(C)cc(-c4cccs4)c3c2N)cc1 | -1% | -2 | 9 | i | -5 | 2
CN(C)CCCN1C(c2ccccc2)=CC(=C(C#N)C#N)C2=C1CCCC2 | / | -5 | / | / | / | /
Cc1ccc(C(=O)OCC(=O)Nc2cccc(F)c2)cc1C | / | 8 | / | / | / | /
